Measured values published in PubChem BioAssay AID1159580 (chemical genetic matrix, 2015).
Screen size: about 5,500 compounds; about 2,000 (36%) were called active. About 18% were inconclusive and are not listed. Cut-off read from the data, not from the text of the source: active = normalized growth mostly below about 0.91 (no sharp cut-off); inconclusive = no clear call, values can overlap the other calls; inactive = mostly above about 0.92. Some of the results follow.

Assay: chemical genetic growth profiling, strain panel (AID 1159580);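 note: tested at 20 µM; growth read once vehicle control cultures reached saturation at 30 °C; 1 = growth at the plate median or of vehicle wells; lower values mean less growth of the strain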
Details: S. cerevisiae deletion strains, growth OD

Measured: normalized growth

C=CCn1c(=O)c2c(nc(-c3ccc(S(=O)(=O)O)cc3)n2C)n(C)c1=O
inactive: locus YAL013W, strain DEP1, hits give low values 0.982 | locus YAL040C, strain CLN3, hits give low values 0.965 | locus YCL061C, strain MRC1 (second series), hits give low values 0.985 | locus YDR363W, strain ESC2, hits give low values 1.07 | locus YER002W, strain NOP16, hits give low values 1.01 | locus YGR078C, strain PAC10, hits give low values 0.997 | locus YNL153C, strain GIM3, hits give low values 1.01 | locus YNL175C, strain NOP13, hits give low values 1 | locus YNL197C, strain WHI3, hits give low values 0.987 | locus YNL224C, strain SQS1, hits give low values 0.99 | locus YOR083W, strain WHI5 (second series), hits give low values 1.03 | locus YPL241C, strain CIN2, hits give low values 0.979
